Results reported in PubChem BioAssay AID1159580 (chemical genetic matrix, 2015).
Screen size: about 5,500 compounds; about 2,000 (36%) were called active. Not shown: some 18% with an inconclusive outcome. No stated cut-off is given here; in the data, active means normalized growth mostly below about 0.91 (no sharp cut-off); inconclusive means no clear call, values can overlap the other calls; inactive means mostly above about 0.92. This is one part of the list.

Assay: chemical genetic growth profiling, strain panel (AID 1159580);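 further: tested at 20 µM; growth read once vehicle control cultures reached saturation at 30 °C; 1 = growth at the plate median or of vehicle wells; lower values mean less growth of the strain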
Conditions: S. cerevisiae deletion strains, growth OD

Measured: normalized growth

CNc1ncnc2c1ncn2[C@H]1C[C@H](OP(=O)(O)O)[C@@H](COP(=O)(O)O)O1
inactive: locus YAL040C, strain CLN3, hits give low values 0.995 | locus YCL061C, strain MRC1 (second series), hits give low values 1.01 | locus YDR363W, strain ESC2, hits give low values 1 | locus YER002W, strain NOP16, hits give low values 0.983 | locus YGR229C, strain SMI1, hits give low values 1.02 | locus YJR075W, strain HOC1, hits give low values 1.01 | locus YNL175C, strain NOP13, hits give low values 0.996 | locus YNL197C, strain WHI3, hits give low values 1 | locus YNL224C, strain SQS1, hits give low values 1 | locus YNL322C, strain KRE1, hits give low values 1.01 | locus YOR083W, strain WHI5 (second series), hits give low values 1.01 | locus YPL055C, strain LGE1, hits give low values 1.01 | locus YPL241C, strain CIN2, hits give low values 1
